Measured values published in the supplement of paper PMC13380429.

Test system: Vero E6 infected with SARS-CoV-2
Assay: inhibition of SARS-CoV-2 cytopathic effect; higher = more antiviral protection, active = above 15
Conditions: 48 h

Row | SMILES | inhibition of SARS-CoV-2 cytopathic effect (1 nM) | inhibition of SARS-CoV-2 cytopathic effect (8.33 nM) | inhibition of SARS-CoV-2 cytopathic effect (100 nM) | inhibition of SARS-CoV-2 cytopathic effect (833.33 nM) | inhibition of SARS-CoV-2 cytopathic effect (10000 nM)
1 | c1cc(CN2CCCNCCNCCCNCC2)ccc1CN1CCCNCCNCCCNCC1 [plerixafor] | -2.23% (inactive) | -1.5% (inactive) | 0.88% (inactive) | 0.29% (inactive) | 1.12% (inactive)
2 | CC(C)(C)C(=O)OCOC(=O)[C@@H]1N2C(=O)C[C@H]2S(=O)(=O)C1(C)C [sulbactam-pivoxil] | -1.2% (inactive) | -4.28% (inactive) | -7.15% (inactive) | 5.91% (inactive) | -2.18% (inactive)
3 | CN1CCCCC1CCN1c2ccccc2Sc2ccc([S+](C)[O-])cc21 (stereo not given) [mesoridazine] | -0.86% (inactive) | -1.76% (inactive) | -0.98% (inactive) | -3.35% (inactive) | -3.76% (inactive)
4 | C[C@]12CCC(=O)C=C1[C@@H]1C[C@@H]1[C@H]1[C@@H]3[C@@H]4C[C@@H]4[C@@]4(CCC(=O)O4)[C@@]3(C)CC[C@@H]12 [drospirenone] | -10.6% (inactive) | -1.07% (inactive) | -3.16% (inactive) | 0.94% (inactive) | 5.09% (inactive)
5 | O=C(Nc1ccccc1C(=O)NC1CCCCNC1=O)c1cc2ccccc2s1 (stereo not given) | -1.69% (inactive) | -3.72% (inactive) | -3.22% (inactive) | -1.52% (inactive) | -0.14% (inactive)
6 | CCCC(O)C(CC)CO (stereo not given) [2-ethyl-1,3-hexanediol] | 4.92% (inactive) | 0.49% (inactive) | 1.14% (inactive) | 0.52% (inactive) | 0.65% (inactive)
7 | COc1ccc(Cn2ccc3ccc(C(=O)NO)cc32)cc1 | 0.35% (inactive) | 0.42% (inactive) | 3.29% (inactive) | 1.7% (inactive) | -2.47% (inactive)
8 | CC(=O)N(CC(O)CO)c1c(I)c(C(=O)NCCO)c(I)c(C(=O)NCC(O)CO)c1I (stereo not given) [ioxilan] | 1.8% (inactive) | 0.19% (inactive) | -2.31% (inactive) | -1.98% (inactive) | -0.58% (inactive)
9 | CCCc1nc(C(C)(C)O)c(C(=O)O)n1Cc1ccc(-c2ccccc2-c2nnn[nH]2)cc1 [olmesartan] | 1.89% (inactive) | -1.22% (inactive) | 1.17% (inactive) | 0.82% (inactive) | -0.94% (inactive)
10 | Nc1nc(=O)n([C@@H]2O[C@H](CO)[C@@H](O)[C@@H]2F)cc1I [fiacitabine] | -1.38% (inactive) | -1.55% (inactive) | 2.03% (inactive) | -1.22% (inactive) | -0.56% (inactive)
11 | CC(=O)N[C@H](Cc1ccc2ccccc2c1)C(=O)N[C@H](Cc1ccc(Cl)cc1)C(=O)N[C@H](Cc1cccnc1)C(=O)N[C@@H](CO)C(=O)N[C@@H](Cc1ccc(O)cc1)C(=O)N[C@H](CCCNC(N)=O)C(=O)N[C@@H](CC(C)C)C(=O)N[C@@H](CCCNC(=N)N)C(=O)N1CCC[C@H]1C(=O)N[C@H](C)C(N)=O [cetrorelix] | -4.73% (inactive) | -2.29% (inactive) | 5.4% (inactive) | 5.13% (inactive) | 8.43% (inactive)
12 | c1ccc2sc(SNC3CCCCC3)nc2c1 [N-cyclohexyl-2-benzothiazolesulfenamide] | 2.74% (inactive) | 0.54% (inactive) | -0.9% (inactive) | -0.46% (inactive) | -3.64% (inactive)
13 | Cn1c(NC[C@@H](N)Cc2ccccc2)nc(-c2ccncc2)c(-c2ccc3ccccc3c2)c1=O | -0.22% (inactive) | 0.05% (inactive) | -0.08% (inactive) | 2.09% (inactive) | 32.9% (active)
14 | COc1ccc2c(C)nc(Nc3nc(C)c(C)c(O)n3)nc2c1 [madrasin] | -1.29% (inactive) | 0.26% (inactive) | 1.24% (inactive) | 0.66% (inactive) | 30.8% (active)
15 | NCc1c[nH]c(=S)n1[C@H]1CCc2c(F)cc(F)cc2C1 [nepicastat] | -0.64% (inactive) | 1.63% (inactive) | 2.16% (inactive) | 0.6% (inactive) | -0.04% (inactive)
16 | O=C(c1ccc(Cl)o1)N1CC2CNCC2C1 (stereo not given) | -0.08% (inactive) | 1.51% (inactive) | 2.2% (inactive) | 1.83% (inactive) | 0.93% (inactive)
17 | CCCCCCCCCCCCCCCc1cccc(OCC(=O)NCCO)c1 | -0.98% (inactive) | -2.66% (inactive) | -0.69% (inactive) | 1.46% (inactive) | -1.78% (inactive)
18 | NS(=O)(=O)c1cc(C(=O)O)cc(N2CCCC2)c1Oc1ccccc1 [piretanide] | 3.5% (inactive) | 5.18% (inactive) | 2.39% (inactive) | -2.57% (inactive) | 1% (inactive)
19 | CC(C)N(C[C@H]1O[C@@H](n2cnc3c(N)ncnc32)[C@H](O)[C@@H]1O)[C@H]1C[C@@H](CCc2nc3cc(C(C)(C)C)ccc3[nH]2)C1 | 1.37% (inactive) | 1.4% (inactive) | 1.55% (inactive) | 3.8% (inactive) | 4.66% (inactive)
20 | CN1CC(O)C2=C/C(=N/NC(N)=O)C(=O)C=C21 (stereo not given) [carbazochrome] | 2.27% (inactive) | 3.04% (inactive) | -0.28% (inactive) | -1.11% (inactive) | 0.54% (inactive)

Row | SMILES | inhibition of SARS-CoV-2 cytopathic effect (1 nM) | inhibition of SARS-CoV-2 cytopathic effect (8.33 nM) | inhibition of SARS-CoV-2 cytopathic effect (100 nM) | inhibition of SARS-CoV-2 cytopathic effect (833.33 nM) | inhibition of SARS-CoV-2 cytopathic effect (10000 nM)
21 | Nc1cc(Cl)c(N=C2NCCN2)c(Cl)c1 [apraclonidine] | -2.77% (inactive) | 1.32% (inactive) | -1.3% (inactive) | -1.26% (inactive) | -0.76% (inactive)
22 | CC(C)C[C@@H](C=O)NC(=O)[C@H](CC(C)C)NC(=O)[C@H](CC(C)C)NC(=O)OCc1ccccc1 | -0.72% (inactive) | 0.74% (inactive) | 9.43% (inactive) | 54% (active) | 55.5% (active)
23 | O=C(c1ccc(OCCCc2c[nH]cn2)cc1)C1CC1 [ciproxifan] | -1.13% (inactive) | -1.91% (inactive) | -1.12% (inactive) | 9.43% (inactive) | 10.2% (inactive)
24 | CN1CC[C@@H](NC(=O)Nc2ccc(C#N)cc2)C[C@@H]1c1nc2ccccc2[nH]1 [glasdegib] | 2.8% (inactive) | 1.32% (inactive) | 1.05% (inactive) | -0.41% (inactive) | 1.71% (inactive)
25 | N#CC1(c2ccc(NC(=O)c3cccnc3NCc3ccncc3)cc2)CCCC1 [apatinib] | 1.27% (inactive) | 0.67% (inactive) | 0.81% (inactive) | 0.23% (inactive) | -0.18% (inactive)
26 | COc1cc(OC)c(/C=C2/C(=O)Nc3ccccc32)c(OC)c1 | 2.03% (inactive) | 1.86% (inactive) | 2.55% (inactive) | 1.29% (inactive) | -1.88% (inactive)
27 | N=C1N[C@H]2[C@H](CS[C@H]2CCCCC(=O)O)N1 [2-iminobiotin] | -0.5% (inactive) | 1.48% (inactive) | -1.14% (inactive) | -2.01% (inactive) | -2.17% (inactive)
28 | Cc1ccc(-c2ccc(F)cc2COc2ccc(CCC(=O)O)cc2)cc1 | -2.64% (inactive) | 0.79% (inactive) | -1.34% (inactive) | 0.38% (inactive) | -1.53% (inactive)
29 | CC(C)C(=O)OC[C@@]1(N=[N+]=[N-])O[C@@H](n2ccc(N)nc2=O)[C@H](OC(=O)C(C)C)[C@@H]1OC(=O)C(C)C [balapiravir] | 2.39% (inactive) | 1.09% (inactive) | 0.61% (inactive) | -0.11% (inactive) | 0.76% (inactive)
30 | O=c1ccn([C@@H]2O[C@H](COP(=O)(O)OP(=O)(O)OP(=O)(O)O)[C@@H](O)[C@H]2O)c(=O)[nH]1 | -0.655% (inactive) | 1.84% (inactive) | 3.83% (inactive) | 2.04% (inactive) | -0.735% (inactive)
31 | CCC(CC)Nc1cc(C)nc(Oc2c(C)cc(C)cc2C)c1C | -0.56% (inactive) | 0.65% (inactive) | -1.28% (inactive) | 0.01% (inactive) | -1.59% (inactive)
32 | CS(=O)(=O)N1CCN(Cc2cc3nc(-c4cccc5[nH]ncc45)nc(N4CCOCC4)c3s2)CC1 | -1.74% (inactive) | -2.51% (inactive) | 6.27% (inactive) | -5.78% (inactive) | 3.43% (inactive)
33 | CC(C)(NS(=O)(=O)c1ccc(Oc2ccc(F)cc2)cc1)C(=O)NO | 3.55% (inactive) | 0.75% (inactive) | 2.56% (inactive) | 0.48% (inactive) | -0.6% (inactive)
34 | C=C(C)[C@H]1CN[C@H](C(=O)O)[C@H]1CC(=O)O [kainic-acid] | -1.66% (inactive) | 0.99% (inactive) | 0.37% (inactive) | -1.94% (inactive) | -0.79% (inactive)
35 | CN(C)CCN(Cc1ccccc1)c1ccccn1 [tripelennamine] | 1.72% (inactive) | 2.84% (inactive) | 0.58% (inactive) | -0.69% (inactive) | -1.94% (inactive)
36 | O=C(NCCCNc1nc(Nc2cccc(NC(=O)N3CCCC3)c2)ncc1I)c1cccs1 | -2.02% (inactive) | -0.75% (inactive) | 0.52% (inactive) | -5.21% (inactive) | -23.3% (inactive)
37 | CC(=O)N[C@@H](CS)C(=O)O [acetylcysteine] | 1.87% (inactive) | 1.77% (inactive) | 3.98% (inactive) | 1.93% (inactive) | 3.74% (inactive)
38 | O=C(OCCN1CCCCC1)c1c[nH]c2ccccc12 | 0.38% (inactive) | 2.59% (inactive) | 1.63% (inactive) | -1.42% (inactive) | -6.53% (inactive)
39 | CCOC(=O)c1cnc2c(cnn2CC)c1NN=C(C)C [etazolate] | -0.85% (inactive) | 4.04% (inactive) | 0.13% (inactive) | 1.35% (inactive) | -1.47% (inactive)
